# Measurements from PubChem BioAssay (NCATS).
# Unmarked numbers belong to inactive results. Records with an inconclusive call do not appear. Calls of active or inactive are those of the source. Unless noted, calls follow the shape of the dose curve; as a rule, active = well fitted curve in either direction with a large enough effect (not every such curve was filed as active); inconclusive = small, poorly fitted or top-dose-only effect, or another doubt; inactive = flat fitted curve, though single readings scatter.
# Legend:
# [1] = AP1 Signaling Pathway (AID 357); settings: ME-180 AP-1-bla reporter, EGF-induced, beta-lactamase ratio, 5 h; at 17.2 µM (top of the series) unless noted;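 also: ME-180 reporter cells stimulated with EGF at its EC50 level; % is scaled to controls: 0 for no effect and ±100 for the full control effect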
# In short: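 A ratiometric CCF4 readout (405 nm excitation; 460 and 530 nm emission) quantified AP-1-driven beta-lactamase in ME-180 cells after 5 h with compound and EC50 EGF; AC50 values were derived for activators and inhibitors.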
# [2] = NFAT Signaling Pathway (AID 444); settings: Jurkat NFAT-bla M1, carbachol, beta-lactamase ratio, 5 h; at 17.2 µM (top of the series) unless noted;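 also: carbachol stimulus at about its EC50 of 1 µM final; % is scaled to controls: 0 for no effect and ±100 for the full control effect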
# In short: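 Jurkat cells with NFAT-driven β-lactamase reporter and co-expressed M1 receptor, stimulated with carbachol (final 1 uM, ~EC50), compound titration, 5 h at 37 °C. CCF4 loaded 1 h at RT; 460/530 nm ratio gave %activity and AC50.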
# [3] = Stat Signaling Pathway (AID 446); settings: ME-180 SIE beta-lactamase reporter, IL-6 stimulated, 5 h; at 17.2 µM (top of the series) unless noted;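 also: ME-180 cervical cancer cells given 40 pM IL-6 alongside compound; SIE-controlled beta-lactamase reporter measured as 460/530 nm FRET emission ratio; % is scaled to controls: 0 for no effect and ±100 for the full control effect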
# In short: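 Screening format detects activators and inhibitors alike: ME-180 SIE-bla cells stimulated at 40 pM IL-6 for 5 hrs with compound, then dual-emission beta-lactamase read at 405 nm excitation.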
# [4] = molecular target: Cytochrome P450 1A2 (Homo sapiens) (UniProt P05177); assay: p450-cyp1a2 (AID 410; calls by dose curve; also: potency is read from the fitted curve at half-maximal effect;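 as to activity change, negative = inhibition: -100% = full effect of reference inhibitor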)
# Chain of Cytochrome P450 1A2 (Homo sapiens) (P05177 whole entry, looked up): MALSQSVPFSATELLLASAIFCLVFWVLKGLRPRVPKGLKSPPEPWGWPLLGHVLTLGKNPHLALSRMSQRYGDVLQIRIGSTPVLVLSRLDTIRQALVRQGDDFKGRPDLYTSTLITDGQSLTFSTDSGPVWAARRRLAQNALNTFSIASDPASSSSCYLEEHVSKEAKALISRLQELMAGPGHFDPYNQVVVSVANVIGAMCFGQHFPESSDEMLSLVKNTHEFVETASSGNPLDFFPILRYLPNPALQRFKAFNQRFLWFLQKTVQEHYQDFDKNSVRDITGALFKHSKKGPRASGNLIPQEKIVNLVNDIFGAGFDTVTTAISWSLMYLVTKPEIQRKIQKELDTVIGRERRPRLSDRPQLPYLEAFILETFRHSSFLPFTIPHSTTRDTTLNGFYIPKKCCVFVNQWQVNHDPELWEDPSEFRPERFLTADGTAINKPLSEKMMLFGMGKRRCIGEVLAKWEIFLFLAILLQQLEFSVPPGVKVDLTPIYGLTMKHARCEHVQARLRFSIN
# In short: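 20nM CYP1A2 with 100uM Luciferin-ME (at Km) in 100mM KPO4; compound preincubated 10 min, NADPH regeneration added, 60 min at room temperature. Luciferin quantified by luminescence after detection reagent; normalized to 57 uM furafylline.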
# [5] = molecular target: Glucocorticoid receptor (Homo sapiens) (UniProt P04150); assay: GR-GFP Redistribution (AID 450;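 active = compounds whose dose series gives a full or clear partial fitted curve of increased nuclear translocation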; also: potency is read from the fitted curve at half-maximal effect)
# Chain of Glucocorticoid receptor (Homo sapiens) (P04150 whole entry, looked up, the tested form may be a part): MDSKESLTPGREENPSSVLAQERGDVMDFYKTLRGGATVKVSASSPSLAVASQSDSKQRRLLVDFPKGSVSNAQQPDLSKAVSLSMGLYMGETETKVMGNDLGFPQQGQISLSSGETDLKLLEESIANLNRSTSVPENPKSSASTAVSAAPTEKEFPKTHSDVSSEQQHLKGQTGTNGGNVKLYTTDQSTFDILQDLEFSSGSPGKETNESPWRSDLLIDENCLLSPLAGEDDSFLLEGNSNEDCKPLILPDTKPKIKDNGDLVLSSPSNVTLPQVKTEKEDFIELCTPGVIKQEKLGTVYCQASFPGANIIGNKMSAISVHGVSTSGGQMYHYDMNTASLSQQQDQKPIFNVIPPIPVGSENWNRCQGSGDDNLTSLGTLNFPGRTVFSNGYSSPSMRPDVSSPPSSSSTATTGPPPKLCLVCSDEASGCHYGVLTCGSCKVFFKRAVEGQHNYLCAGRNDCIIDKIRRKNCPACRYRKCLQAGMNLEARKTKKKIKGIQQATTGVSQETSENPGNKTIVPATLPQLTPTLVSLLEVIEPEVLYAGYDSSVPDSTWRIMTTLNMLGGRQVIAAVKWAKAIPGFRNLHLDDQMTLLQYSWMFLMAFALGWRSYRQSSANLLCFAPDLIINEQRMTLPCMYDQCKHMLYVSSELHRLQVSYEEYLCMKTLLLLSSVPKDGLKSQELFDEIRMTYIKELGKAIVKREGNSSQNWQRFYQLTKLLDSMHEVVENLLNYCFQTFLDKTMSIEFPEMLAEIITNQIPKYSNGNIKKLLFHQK
# [6] = molecular target: Glucocorticoid receptor (Homo sapiens) (UniProt P04150); assay: GR-EFC Redistribution (AID 451; calls by dose curve; also: potency is read from the fitted curve at half-maximal effect); settings: CHO-K1 GR-EFC translocation, beta-gal luminescence, 2 h
# In short: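 CHO-K1 cells expressing nuclear EA and GR-ED fragments of b-gal; compounds titrated up to 46 uM final, 2 h at 37 C. GR nuclear translocation read as complemented b-gal luminescence after 1 h RT detection.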
# [7] = molecular target: Mitogen-activated protein kinase 10 (Mus musculus) (UniProt Q61831); assay: JNK3 AlphaScreen Assay (AID 530);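 also: kinase came from lysate of stimulated human HepG2 cells; signal reports phosphorylation of biotinylated GST-cJun 1-79 at Ser73 with 10 µM ATP; % is scaled to controls: 0 for no effect and ±100 for the full control effect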
# In short: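 Pre-activated (IL-1β/TNFα) JNK3 in HepG2 lysates phosphorylates biotin-GST-cJun(1-79), 10 uM ATP; anti-phospho-cJun(Ser73) AlphaScreen read at room temperature, pH 7.6 Tris buffer. Compounds pre-incubated 15 min as titrations.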
# [8] = molecular target: 3',5'-cyclic-AMP phosphodiesterase 4B (Homo sapiens) (UniProt Q07343); assay: qHTS Assay for Inhibitors of PDE-IV (AID 607; active = well fitted activation curve with a large enough effect in the main read-out, with a control signal flat, not every such curve was filed as active; also: % of control where 0% means no effect)
# Chain of 3',5'-cyclic-AMP phosphodiesterase 4B (Homo sapiens) (Q07343 whole entry, looked up): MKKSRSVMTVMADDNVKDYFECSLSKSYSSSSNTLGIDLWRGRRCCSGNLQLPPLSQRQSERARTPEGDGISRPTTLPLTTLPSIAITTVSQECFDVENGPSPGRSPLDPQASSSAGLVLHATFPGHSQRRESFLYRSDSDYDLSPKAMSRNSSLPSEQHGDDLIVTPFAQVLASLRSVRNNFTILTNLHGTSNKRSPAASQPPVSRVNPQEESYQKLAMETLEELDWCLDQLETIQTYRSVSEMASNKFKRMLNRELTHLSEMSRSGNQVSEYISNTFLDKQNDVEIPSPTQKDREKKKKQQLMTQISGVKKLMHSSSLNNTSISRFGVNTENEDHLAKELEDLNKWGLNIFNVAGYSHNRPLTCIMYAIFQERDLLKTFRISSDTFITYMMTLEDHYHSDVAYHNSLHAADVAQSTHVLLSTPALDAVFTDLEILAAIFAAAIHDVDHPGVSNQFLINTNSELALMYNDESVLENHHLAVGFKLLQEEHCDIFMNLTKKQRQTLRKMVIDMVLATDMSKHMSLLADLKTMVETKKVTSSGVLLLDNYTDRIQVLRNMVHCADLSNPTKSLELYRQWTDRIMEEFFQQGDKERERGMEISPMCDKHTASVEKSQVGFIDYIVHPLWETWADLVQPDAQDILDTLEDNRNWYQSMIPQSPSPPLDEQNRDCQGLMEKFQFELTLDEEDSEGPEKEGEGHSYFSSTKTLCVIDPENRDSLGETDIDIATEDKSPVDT
# In short: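 The readout is membrane depolarisation from a cAMP-sensing CNG channel, detected with a potential dye at ex 535/em 590. Cells were HEK293-derived (endogenous PDE-IV) at 1000 cells/well, titrated up to 22.9 uM final.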
# [9] = molecular target: Pyruvate kinase (Leishmania mexicana) (UniProt Q27686); assay: qHTS Validation Assay for Inhibitors of Leishmania Mexicana Pyruvate Kinase (AID 945; active = well fitted curve in the direction sought with a large enough effect; an effect the other way counts as inactive or inconclusive;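 also: 0% = DMSO only neutral control wells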)
# Chain of Pyruvate kinase (Leishmania mexicana) (Q27686 2-499 E452W): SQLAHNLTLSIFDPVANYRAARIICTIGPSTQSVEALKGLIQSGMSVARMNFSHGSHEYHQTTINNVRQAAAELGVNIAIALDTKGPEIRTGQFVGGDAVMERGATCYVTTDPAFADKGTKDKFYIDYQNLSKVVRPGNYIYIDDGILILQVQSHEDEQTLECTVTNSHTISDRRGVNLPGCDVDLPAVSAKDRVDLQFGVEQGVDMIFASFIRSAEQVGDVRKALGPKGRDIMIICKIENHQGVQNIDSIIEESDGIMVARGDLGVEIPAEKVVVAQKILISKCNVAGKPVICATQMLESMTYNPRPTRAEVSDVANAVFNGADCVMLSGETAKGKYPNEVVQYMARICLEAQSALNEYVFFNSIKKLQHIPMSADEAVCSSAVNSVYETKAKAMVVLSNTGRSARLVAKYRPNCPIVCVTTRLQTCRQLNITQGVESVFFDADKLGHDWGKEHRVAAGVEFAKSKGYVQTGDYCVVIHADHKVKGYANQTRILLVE
# In short: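 LmPYK E451W 0.2 nM; 0.5 mM PEP, 0.1 mM ADP, 7 mM MgCl2, 50 mM KCl, imidazole pH 7.2, 0.01% Tween 20, 0.05% BSA; 1 h RT; PKLight luminescence; DMSO-normalized.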
# [10] = molecular target: Pyruvate kinase PKM (Homo sapiens) (UniProt P14618); assay: qHTS Assay for Activators of Human Muscle Pyruvate Kinase (AID 954; active = well fitted curve in the direction sought with a large enough effect, not every such curve was filed as active;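 also: 0% = uninhibited enzyme and -100% = no enzyme or full thiadiazolimine inhibition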)
# Chain of Pyruvate kinase PKM (Homo sapiens) (P14618 whole entry, looked up): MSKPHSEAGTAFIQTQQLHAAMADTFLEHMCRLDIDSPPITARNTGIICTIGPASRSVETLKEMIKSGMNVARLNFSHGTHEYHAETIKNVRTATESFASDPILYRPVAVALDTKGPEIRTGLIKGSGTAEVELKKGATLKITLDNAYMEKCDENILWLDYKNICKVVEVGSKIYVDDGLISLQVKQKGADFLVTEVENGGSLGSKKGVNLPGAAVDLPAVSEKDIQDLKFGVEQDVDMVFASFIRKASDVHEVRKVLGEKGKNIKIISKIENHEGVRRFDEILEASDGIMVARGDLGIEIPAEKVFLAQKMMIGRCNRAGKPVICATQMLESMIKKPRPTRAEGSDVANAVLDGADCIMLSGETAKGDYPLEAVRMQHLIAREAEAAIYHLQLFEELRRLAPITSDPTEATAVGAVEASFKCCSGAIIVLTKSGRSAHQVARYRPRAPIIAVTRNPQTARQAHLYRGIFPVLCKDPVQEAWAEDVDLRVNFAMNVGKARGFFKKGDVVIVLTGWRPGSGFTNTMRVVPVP
# In short: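 Reaction: 0.1 nM purified PKM2 with 0.5 mM phosphoenolpyruvate and 0.1 mM ADP, room temperature, 1 h. Readout: luciferase-based ATP luminescence after stop reagent. Activators judged against a 0.3 nM enzyme column.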
# [11] = molecular target: Alpha-galactosidase A (Homo sapiens) (UniProt P06280); assay: Counterscreen for Glucocerebrosidase Inhibitors: qHTS Assay for Human alpha-Galactosidase at pH 4.5 (AID 992; active = well fitted curve in the direction sought with a large enough effect; an effect the other way counts as inactive or inconclusive; also: 0% is about no effect)
# Chain of Alpha-galactosidase A (Homo sapiens) (P06280 whole entry, looked up): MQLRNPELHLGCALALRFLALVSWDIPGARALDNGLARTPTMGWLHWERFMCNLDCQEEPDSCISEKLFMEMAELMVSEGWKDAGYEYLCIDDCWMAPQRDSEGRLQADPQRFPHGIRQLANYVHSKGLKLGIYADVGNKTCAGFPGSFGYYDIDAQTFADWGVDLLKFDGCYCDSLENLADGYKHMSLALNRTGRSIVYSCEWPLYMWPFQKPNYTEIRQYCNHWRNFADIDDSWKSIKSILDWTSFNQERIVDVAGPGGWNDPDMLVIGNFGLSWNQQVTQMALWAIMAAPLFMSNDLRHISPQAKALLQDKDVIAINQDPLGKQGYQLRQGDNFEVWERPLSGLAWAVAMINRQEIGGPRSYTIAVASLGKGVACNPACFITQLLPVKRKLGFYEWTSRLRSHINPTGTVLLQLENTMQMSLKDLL
# In short: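 Concentration-response curves (0.7 nM to 77 uM final) were modeled with the Hill equation to give AC50. Reactions: 2 nM enzyme, 80 uM fluorogenic alpha-galactoside, pH 4.5 citric acid buffer, 20 min, room temperature.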
# [12] = molecular target: alpha-glucosidase (Oryza sativa, rice) (UniProt Q653V4); assay: Counterscreen for Glucocerebrosidase Inhibitors: qHTS Assay for Rice alpha-Glucosidase at pH 5.0 (AID 997; active = well fitted curve in the direction sought with a large enough effect; an effect the other way counts as inactive or inconclusive;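 also: 0% = full activity with enzyme and -100% = basal without enzyme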)
# In short: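 Rice alpha-glucosidase (4 nM final) with 400 uM 4-methylumbelliferyl-alpha-D-glucopyranoside in citrate buffer pH 5.0, 20 min at room temperature, stopped at pH 10; fluorescence 365/440 nm, compounds 0.7 nM–77 uM, AC50 from Hill fits.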
# [13] = molecular target: Cytochrome P450 2C19 (Homo sapiens) (UniProt P33261); assay: qHTS Assay for Inhibitors and Substrates of Cytochrome P450 2C19 (AID 899; active = well fitted curve in the direction sought with a large enough effect; an effect the other way counts as inactive or inconclusive; also: nearly all actives have a fitted effect of over 60% in size)
# Chain of Cytochrome P450 2C19 (Homo sapiens) (P33261 whole entry, looked up): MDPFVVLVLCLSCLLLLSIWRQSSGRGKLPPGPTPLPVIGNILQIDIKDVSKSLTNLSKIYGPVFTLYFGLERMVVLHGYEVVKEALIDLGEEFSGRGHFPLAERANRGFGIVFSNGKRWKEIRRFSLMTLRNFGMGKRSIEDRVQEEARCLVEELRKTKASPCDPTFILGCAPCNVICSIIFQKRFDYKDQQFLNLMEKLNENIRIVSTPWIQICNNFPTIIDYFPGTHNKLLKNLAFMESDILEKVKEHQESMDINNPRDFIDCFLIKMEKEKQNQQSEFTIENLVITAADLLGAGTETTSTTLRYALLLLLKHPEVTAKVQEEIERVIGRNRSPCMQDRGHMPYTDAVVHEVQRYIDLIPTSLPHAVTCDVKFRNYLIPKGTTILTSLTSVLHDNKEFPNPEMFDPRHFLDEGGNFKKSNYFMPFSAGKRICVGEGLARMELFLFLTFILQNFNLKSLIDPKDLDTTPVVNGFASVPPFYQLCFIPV
# In short: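 Signal comes from luciferase acting on luciferin released by CYP2C19-mediated hydroxylation of Luciferin-H EGE, 10uM (KM). Assay mix: 5nM enzyme, 50mM KPO4; 60 min at 37C with NADPH regeneration. Data normalized against 57uM ketoconazole.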
# [14] = qHTS Assay for Identification of Small Molecule Agonists for Thrombopoietin (TPO) Signaling Pathway (AID 917; active = well fitted curve in the direction sought with a large enough effect; an effect the other way counts as inactive or inconclusive; also: % is scaled to controls: 0 for no effect and ±100 for the full control effect)
# In short: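 Murine Ba/F3 cells expressing human TPO receptor and GPIIb-promoter luciferase, IL-3-starved overnight, given compound plus TPO at 26 pM (EC50). After 24 h at 37 C, 5% CO2, luminescence read.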
smiles,measurement,setting,value
COc1ccc2c(c1)C1(C)CC(C)(C)N2C(=O)N1c1ccccc1 (configuration not stated),"activity change, negative = inhibition",[1],-24.6%
same,"activity change, negative = inhibition",[2],24.8%
same,"activity, negative = inhibition",[3],-17.2%
CN1CCc2c(c3c(n2C)CCN(C)[C@@H]3c2cccnc2)[C@H]1c1cccnc1,"activity change, negative = inhibition",[1],5.56%
same,"activity change, negative = inhibition",[2],8.24%
same,"activity, negative = inhibition",[3],9.53%
COc1ccc(Cn2c(CCCO)nc3ccccc32)cc1OC,"activity change, negative = inhibition",[1],-8.44%
same,"activity change, negative = inhibition",[2],3.22%
same,"activity, negative = inhibition",[3],-4.44%
Clc1ccc(C(c2ccc(Cl)cc2)n2cc[n+](C[C@@H](OCc3ccc(Cl)cc3Cl)c3ccc(Cl)cc3Cl)c2)cc1,"activity change, negative = inhibition",[1],-7.48% [at 38 µM]
same,Potency,[4],31.6 µM (active)
same,Potency,[5],> 46 µM
same,Potency,[6],> 46 µM
same,Potency,[7],inactive
same,Potency,[8],inactive
same,Potency,[9],inactive
same,outcome,[10],inactive
same,outcome,[11],inactive
same,outcome,[12],inactive
N#Cc1ccc(OC(=O)c2ccc(N=C(N)N)cc2)cc1,"activity change, negative = inhibition",[1],-0.971% [at 7.69 µM]
same,Potency,[4],2.51 µM (active)
same,"activity, negative = inhibition",[3],-5.61% [at 7.69 µM]
same,"activity change, negative = inhibition",[7],1.07% [at 11.4 µM]
same,Potency,[8],inactive
Clc1ccccc1-c1nnc2sc(-c3ccco3)nn12,"activity change, negative = inhibition",[1],-8.96%
same,"activity change, negative = inhibition",[2],6.46%
same,"activity, negative = inhibition",[3],0.557%
COc1cc2nc(N3CCN(C(=O)[C@H]4COc5ccccc5O4)CC3)nc(N)c2cc1OC,"activity change, negative = inhibition",[1],-28.6% [at 38 µM]
same,Potency,[4],inactive
same,"activity, negative = inhibition",[3],-8.72% [at 38 µM]
same,Potency,[7],inactive
same,Potency,[8],inactive
same,outcome,[13],inactive
same,Potency,[14],inactive
same,Potency,[9],inactive
same,outcome,[10],inactive
same,outcome,[11],inactive
same,outcome,[12],inactive
CC1(C)SC2[C@H](NC(=O)C(NC(=O)N3CCNC3=O)c3ccccc3)C(=O)N2C1C(=O)O (some centres not stated),"activity change, negative = inhibition",[1],-0.219%
same,"activity change, negative = inhibition",[2],7.62%
same,"activity, negative = inhibition",[3],1.47%
same,Potency,[5],> 20.6 µM
COc1cc(N2CCCC2)c(OC)cc1/C=c1/sc2nc3ccccc3n2c1=O,"activity change, negative = inhibition",[1],-3.35%
same,"activity change, negative = inhibition",[2],-23%
same,"activity, negative = inhibition",[3],-0.381%
CCOC(=O)C1=C(N)n2c(s/c(=C\c3ccco3)c2=O)=C(C(=O)OC(C)C)C1c1ccco1 (configuration not stated),"activity change, negative = inhibition",[1],9.43%
same,"activity change, negative = inhibition",[2],-23.7%
same,"activity, negative = inhibition",[3],4.26%
CCc1nc(SCc2cccnc2)c(C#N)cc1C,"activity change, negative = inhibition",[1],-8.39%
same,"activity change, negative = inhibition",[2],-24.2%
same,"activity, negative = inhibition",[3],0.873%
CCOC(=O)c1cnc(SC2CC(=O)N(c3cccc(OC)c3)C2=O)nc1N (configuration not stated),"activity change, negative = inhibition",[1],-16%
same,"activity change, negative = inhibition",[2],-6.66%
same,"activity, negative = inhibition",[3],-12.1%
same,Potency,[5],> 20.6 µM
Cn1c(=O)n(C)c2cc(C(=O)c3ccccc3)ccc21,"activity change, negative = inhibition",[1],17.6%
same,"activity change, negative = inhibition",[2],-28.2%
same,"activity, negative = inhibition",[3],-6.62%
same,Potency,[5],> 20.6 µM
Clc1ccc2[nH]c3c(NCCCN4CCOCC4)ncnc3c2c1,"activity change, negative = inhibition",[1],17%
same,"activity change, negative = inhibition",[2],-2.05%
same,"activity, negative = inhibition",[3],-2.1%
same,Potency,[5],> 20.6 µM
COC(=O)COn1c(SCC(=O)OC)nc2ccccc2c1=O,"activity change, negative = inhibition",[1],2.38%
same,"activity change, negative = inhibition",[2],3.27%
same,"activity, negative = inhibition",[3],-1.3%
same,Potency,[5],> 20.6 µM
CC(NC(=O)NC(N)=O)(C(F)(F)F)C(F)(F)F,"activity change, negative = inhibition",[1],0.637%
same,"activity change, negative = inhibition",[2],-0.043%
same,"activity, negative = inhibition",[3],-1.84%
same,Potency,[5],> 20.6 µM
COc1ccc(-c2cn3ccsc3n2)cc1,"activity change, negative = inhibition",[1],11.1%
same,"activity change, negative = inhibition",[2],4.22%
same,"activity, negative = inhibition",[3],-5.92%
same,Potency,[5],> 20.6 µM
COc1ccc2c(=O)c(-c3nc(C)cs3)coc2c1,"activity change, negative = inhibition",[1],13.2%
same,"activity change, negative = inhibition",[2],15.3%
same,"activity, negative = inhibition",[3],12.4%
same,Potency,[5],> 20.6 µM
Nc1nc2n(n1)C(c1ccc(F)cc1)CC(c1ccc(F)cc1)N2 (configuration not stated),"activity change, negative = inhibition",[1],-1.23%
same,"activity change, negative = inhibition",[2],10.7%
same,"activity, negative = inhibition",[3],5.35%
CCOc1ccc(Cc2nc(N)nc(N)n2)cc1,"activity change, negative = inhibition",[1],-3.76%
same,"activity change, negative = inhibition",[2],6.51%
same,"activity, negative = inhibition",[3],8.67%
same,Potency,[5],> 20.6 µM
O=C(O)c1c[nH]c2ccc(S(=O)(=O)N3CCOCC3)cc12,"activity change, negative = inhibition",[1],13.4%
same,"activity change, negative = inhibition",[2],-7.03%
same,"activity, negative = inhibition",[3],6.65%
same,Potency,[5],> 20.6 µM
Cc1cn2c(-c3ccncc3)nnc2s1,"activity change, negative = inhibition",[1],-4.06%
same,"activity change, negative = inhibition",[2],1.86%
same,"activity, negative = inhibition",[3],-2.66%
same,Potency,[5],> 20.6 µM
CCCCC(C(=O)O)C(C)CC(=O)Nc1cccc(C(=O)O)c1 (configuration not stated),"activity change, negative = inhibition",[1],5.92%
same,"activity change, negative = inhibition",[2],-0.782%
same,"activity, negative = inhibition",[3],12.4%
C=CCOC(=O)C1=C(C)NC(SCC(=O)N(CC)CC)=C(C#N)C1c1ccco1 (configuration not stated),"activity change, negative = inhibition",[1],-27.3%
same,"activity change, negative = inhibition",[2],6.04%
same,"activity, negative = inhibition",[3],-6.01%
same,Potency,[5],> 20.6 µM
S=c1[nH]nc(-c2ccccc2)n1Cc1ccccc1,"activity change, negative = inhibition",[1],-4.69%
same,"activity change, negative = inhibition",[2],-11.2%
same,"activity, negative = inhibition",[3],6.25%
CCOC(=O)CSc1nc(-c2ccc3c(c2)OCO3)ccc1C#N,"activity change, negative = inhibition",[1],7.89%
same,"activity change, negative = inhibition",[2],18.5%
same,"activity, negative = inhibition",[3],4.79%
